High-throughput results (PubChem)
FLuc counter: firefly luciferase modulation, counter-screen for miR-21 project; P08659; purified FLuc, Km substrates, luminescence inhibition; AID 588342; 360,000 compounds, 6.9% hits; Potency, µM (series often up to 57.5 µM), actives largely listed as inhibitors; note: nearly all actives have a fitted effect of over 55% in size
Target sequence (P08659 whole entry, looked up): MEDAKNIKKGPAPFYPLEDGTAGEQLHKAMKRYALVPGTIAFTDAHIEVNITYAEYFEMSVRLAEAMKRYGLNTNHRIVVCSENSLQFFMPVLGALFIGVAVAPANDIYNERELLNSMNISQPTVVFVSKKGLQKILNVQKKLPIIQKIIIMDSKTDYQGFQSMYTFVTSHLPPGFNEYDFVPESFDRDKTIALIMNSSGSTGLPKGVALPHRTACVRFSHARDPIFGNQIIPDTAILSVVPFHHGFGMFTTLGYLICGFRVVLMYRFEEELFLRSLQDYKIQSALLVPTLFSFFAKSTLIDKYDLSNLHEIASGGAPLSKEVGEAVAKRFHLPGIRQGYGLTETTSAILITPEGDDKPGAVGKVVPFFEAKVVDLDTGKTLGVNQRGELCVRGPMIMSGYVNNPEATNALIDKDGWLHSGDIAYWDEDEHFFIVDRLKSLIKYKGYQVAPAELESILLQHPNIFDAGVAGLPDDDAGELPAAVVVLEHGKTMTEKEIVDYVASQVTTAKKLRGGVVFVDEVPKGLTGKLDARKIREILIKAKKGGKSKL
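Purified P. pyralis luciferase, 10 nM final, with Km-level 10 uM D-luciferin and 10 uM ATP in 50 mM Tris acetate pH 7.5, 10 mM Mg acetate, 0.01% Tween-20, 0.05% BSA; 6-point qHTS titration about 60 µM downward; luminescence read.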
SMN2 splice up: increases expression of the SMN2 splice variant; HEK293 SMN2-luciferase splicing reporter, luminescence, 30-36 h; Potency, µM (highest dose often 46.1 µM), actives largely listed as activators; 210,000 compounds, 2.8% hits; note: nearly all actives have a fitted effect of over 55% in size
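HEK293 cells carry an SMN2 […]–luciferase reporter in which exon 7 inclusion puts luciferase in frame. Cells were plated 10-12 h before compound addition, then incubated 30-36 h at 37C. ONE-Glo luminescence was read; sodium butyrate at 4.5 mM final served as control.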
NPC1 prom act: NPC1 promoter activation; Huh7 NPC1 promoter luciferase reporter, 24 h; Potency, µM (highest dose often 9.22 µM), hits mostly activators; 320,000 compounds, 2.4% hits; AID 485313; note: nearly all actives have a fitted effect of over 60% in size
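Stably transfected Huh7 (NPC1 promoter→luciferase), 1500 cells/well in Opti-MEM + 10% FBS, 2 h settle, then compound 24 h at 37 °C. Luminescence after 10 min with Amplite reagent.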
ELG1 genotox: genotoxicity induction in ELG1-luciferase HEK293T cells. 330,000 compounds, 1.3% hits. HEK293T ELG1-luciferase reporter, luminescence, 16 h. Potency, µM (doses to about 46 µM), most hits filed as activators. AID 504466; note: nearly all actives have a fitted effect of over 60% in size
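Genotoxic stress is detected as increased luminescence from luciferase-tagged ELG1 in HEK293T cells, measured with ONE-Glo after a 16 hr treatment at 37 °C.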
Rab9 prom act: activates the Rab9 promoter; 320,000 compounds, 2.8% hits; Huh7 Rab9 promoter-luciferase reporter, luminescence, 24 h; Potency, µM (highest dose often 9.22 µM), most hits filed as activators; AID 485297; note: nearly all actives have a fitted effect of over 60% in size
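Stable Rab9-luc Huh7, 1500 cells/well, 2 h settle; cmpd in DMSO, 24 h, 37 °C/5% CO2; luciferase reagent 10 min RT; luminescence.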
p53 reactivator: re-activators of mutant p53. H1299 p53-A138V BP100-luciferase reporter, luminescence, 24 h. Potency, µM (top dose mostly 92.2 µM), most hits filed as activators. 320,000 compounds, 0.063% hits. AID 504706; note: nearly all actives have a fitted effect of over 45% in size
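H1299 (p53-null), stable ts p53-A138V + BP100-Luc; 1000 cells/well, Opti-MEM/10% FBS; cpd 4 pt, 1:5; 24 h, 37 deg C, 5% CO2; detection reagent 10 min RT; luminescence.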
Hits are given with their value; i = inactive; ? = inconclusive; nt = no result shown; [ ] = remark or other dose. The list is not random: actives were taken first. Their share in the collection is about 7.3%. Calls come from the whole dose curve; as a rule, active = well fitted curve in the direction sought with a large enough effect; inconclusive = small, poorly fitted or top-dose-only effect, or another doubt; inactive = no such curve, though single readings can be large; an effect the other way counts as inactive or inconclusive.

SMILES	FLuc counter	SMN2 splice up	NPC1 prom act	ELG1 genotox	Rab9 prom act	p53 reactivator
CCC(=O)NC1=C(Nc2ccc(N)cc2)C(=O)c2ccccc2C1=O	27µM	nt	i	i	2.8µM	i
O=C(Nc1ccccc1)c1cccc(S(=O)(=O)Nc2cccc(F)c2)c1	i	nt	nt	nt	nt	nt
CCCCC(NC(=O)CCc1c(C)c2cc3c4c(oc3c(C)c2oc1=O)CCCC4)C(=O)O (stereo not drawn)	i	nt	i	i	i	i
O=C(Nc1cccc(-c2ccc(N3CCCCC3)nn2)c1)C(F)(F)F	1.3µM	nt	0.28µM	?	0.79µM	i
COC(=O)c1ccc(NC(=O)CCc2c(C)nn(-c3ccc(N4CCCCC4)nn3)c2C)cc1	9.5µM	nt	nt	nt	nt	nt
O=C(O)Cc1sc(Nc2ccccc2)nc1-c1ccc(Cl)cc1	?	i	i	?	i	i
Cc1cc(C)n2cc(CSc3nnc(SCc4cn5c(C)cc(C)nc5n4)s3)nc2n1	i	i	i	i	i	i
Cc1ccc(/C(N)=N/OC(=O)CCC2CCCC2)cc1	15µM	i	i	i	i	?
CCOC(=O)c1c(NC(=O)/C=C/c2ccc(C)o2)sc(C)c1C	i	nt	i	i	i	i
O=C(COC(=O)c1cc(=O)[nH]c2ccccc12)c1ccccc1	2.7µM	i	i	i	i	i
Cc1cc(NCc2ccccn2)n2c(nc3ccccc32)c1C#N	i	i	i	i	i	i
N/C(=N\OC(=O)COc1ccccc1Cl)c1ccccn1	4.8µM	13µM	3.2µM	9.2µM	2.5µM	?
Cc1c2cnn(CC(=O)N3CCCCC3)c(=O)c2c(C)n1Cc1ccc(Cl)cc1	i	i	nt	nt	nt	nt
Cc1cc(OC(C)C(=O)Nc2ccccc2C(=O)N2CCCC2)ccc1Cl (stereo not drawn)	i	nt	i	i	i	i
O=C(Nc1nc2ccsc2c(=O)s1)C1CCC1	19µM	nt	?	?	?	?
O=C1C2C3C=CC(CC3)C2C(=O)N1c1cccc(Br)c1 (stereo not drawn)	i	nt	i	i	i	i
O=[N+]([O-])c1ccc(/C=N/Nc2ccc3ccccc3c2)o1	11µM	i	?	i	?	nt
O=C(Nc1ccc(N2CCCC2)cc1)c1cccc(F)c1	1.35µM	0.631µM	0.355µM	0.366µM	0.316µM	i
COC(=O)CC1C(C)(C)C2(O)OC34CC2C(=O)[C@@]1(C)C3CC[C@]1(C)C4=CC(=O)OC1c1ccoc1 (stereo partly drawn)	nt	i	nt	nt	nt	nt
Cn1c(=O)cc(OCCCC(=O)NC2CCCC2)c2ccccc21	i	15.8µM	i	?	i	i
O=C(CNS(=O)(=O)c1ccc2ccccc2c1)OCc1nnc(-c2ccccc2)o1	i	i	i	?	i	i
CC(C)C1=C[C@@]23CC[C@@H]4[C@](C)(CCC[C@@]4(C)C(=O)O)[C@@H]2C[C@@H]1[C@@H](C(=O)O)[C@@H]3C(=O)O	nt	i[9.22 µM]	nt	nt	nt	nt
CCn1cnc2cc(NCc3ccc(OC)cc3)ccc21	?	i	?	?	?	?
Cc1ccc(C(=O)Nc2cccc3cccnc23)cc1C	12µM	nt	2.8µM	?	?	?
CC(=O)c1ccc(NC(=O)c2ccc3nc(C)sc3c2)cc1	?	nt	2µM	?	2.8µM	nt
SMILES	FLuc counter	SMN2 splice up	NPC1 prom act	ELG1 genotox	Rab9 prom act	p53 reactivator
COc1cc(CNCc2ccccn2)ccc1OCc1ccc(Cl)cc1Cl	i	i	i	i	i	i
C=Cc1ccc(CSc2nc(-c3ccccc3Cl)nc3c2Cc2c(CO)cnc(C)c2O3)cc1	i	nt	nt	nt	nt	nt
Cc1ccc2nc(N/N=C\c3ccc([N+](=O)[O-])o3)nc(-c3ccccc3)c2c1	7.6µM	i	i	i	i	i
COc1ccc2cc(-c3nc4ccc(C(=O)O)cc4[nH]3)c(=O)oc2c1	0.12µM	nt	nt	nt	nt	nt
CN(C)Cc1ccccc1-c1cncnc1NC1CC1	nt	i	nt	nt	nt	nt
COc1ccc(C(=O)Nc2cccc(-c3cn4ccsc4n3)c2)cc1OC	3.38µM	nt	nt	nt	nt	nt
CC1=[N+](C)N(c2ccccc2)C(=O)C1N=C/C=C/c1ccccc1 (stereo not drawn)	15µM	nt	i	i	i	i
Nc1ccc(C(=O)Oc2ccc([N+](=O)[O-])cc2)c(O)c1	15µM	nt	i	i	i	i
COc1ccccc1NC(=O)COC(=O)CNC(=O)c1ccc(OC)c(OC)c1	i	5µM	i	18µM	i	?
O=c1c2sccc2nc(SCc2cc(=O)n3cc(Br)ccc3n2)n1Cc1ccccn1	i	?	?	?	4.47µM	i
COc1cccc(O)c1O	nt	i	nt	nt	nt	nt
CC(C)(C)c1ccc(-c2noc(-c3ccno3)n2)cc1	1.9µM	nt	1.26µM	?	1.41µM	i
COc1cccc(/C=C/C(=O)OCC(=O)NCc2ccco2)c1OC	i	i	i	i	i	i
CCOc1ccc(NC(=O)N(Cc2cn(CC)c3ccccc23)C2CCCCCC2)cc1	i	?	nt	nt	nt	nt
O=C(NNc1ncnc2c1cnn2-c1ccccc1)c1ccccc1	i	nt	nt	nt	nt	nt
Cc1cnc(NC(=O)Nc2ccc(Cl)cc2)s1	4.8µM	i	i	?	i	?
COc1ccccc1/C=C/C=NC1C(=O)N(c2ccccc2)[N+](C)=C1C (stereo not drawn)	?	nt	i	i	i	i
COc1cccc(C(=O)NCCC2=CCCCC2)c1	3.01µM	?	0.562µM	?	0.631µM	i
Cc1cccc(S(=O)Cc2ccc(C(=O)NC3CCCCCC3)o2)c1 (stereo not drawn)	i	nt	nt	nt	nt	nt
Cc1nc2ccc(S(=O)(=O)NC(CC(C)C)C(=O)NCc3ccc(Cl)cc3)cc2s1 (stereo not drawn)	i	i	nt	nt	nt	nt
Cc1ccc(S(=O)(=O)c2cnc(SCC(=O)Nc3ccc4c(c3)OCCO4)[nH]c2=O)cc1	10.7µM	i	nt	nt	nt	nt
COc1ccc(C(=O)Nc2nnc(C)s2)cc1	13µM	11µM	nt	nt	nt	nt
CCC(=O)Nc1ccc(C2C(=O)c3ccccc3C2=O)cc1	1.3µM	nt	0.79µM	?	?	?
Nc1nc(-c2ccc3ccccc3c2)cs1	3.8µM	11µM	3.2µM	4.6µM	0.79µM	i
COc1ccc(C(=O)Nc2cc3c4c(c2)CC(=O)N4CCC3)cc1	21.3µM	nt	i	?	i	i
c1cnc(SCCOc2cccc3ccccc23)nc1	7.57µM	i	?	11.6µM	2.24µM	i
O=C(CSc1nnc(SCc2ccccc2Cl)s1)N/N=C/c1ccc(C(=O)O)cc1	3.38µM	nt	i	i	i	i
Cn1cccc1CC(=O)N/N=C/c1ccc(C(C)(C)C)cc1	17µM	nt	i	i	?	i
Cc1nc2ccc(NC(=O)Cc3ccsc3)cc2s1	12µM	?	2.8µM	12µM	?	i
